Bioassay records from PubChem BioAssay.
This is a sample that favours compounds with a hit; in the whole collection about 2.4% have one here.
Cruzain inh Det = cruzain (T. cruzi) inhibition with detergent; P25779; purified cruzain, Z-FR-AMC fluorescence, 0.01% Triton; Potency, µM, for the others: max response, negative = inhibition, hits mostly inhibitors; hit rate 0.43% among 200,000;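 also: plate controls were neutral wells for no effect and buffer without enzyme for full effect; nearly all actives have a fitted effect of over 40% in size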
Target sequence (P25779 123-467 limits assumed): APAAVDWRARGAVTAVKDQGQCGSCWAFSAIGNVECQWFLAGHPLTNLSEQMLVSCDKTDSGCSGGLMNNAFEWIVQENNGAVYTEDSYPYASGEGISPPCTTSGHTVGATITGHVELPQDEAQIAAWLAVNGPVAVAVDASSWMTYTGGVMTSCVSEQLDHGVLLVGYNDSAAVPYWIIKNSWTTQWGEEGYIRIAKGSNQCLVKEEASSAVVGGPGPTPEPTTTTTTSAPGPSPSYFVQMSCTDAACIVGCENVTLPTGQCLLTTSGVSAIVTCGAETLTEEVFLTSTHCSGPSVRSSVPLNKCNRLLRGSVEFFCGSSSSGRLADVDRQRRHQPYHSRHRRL
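In this qHTS format, compounds are incubated with 1.5 nM cruzain for 15 min at room temperature before 2 uM Z-FR-AMC is added. Release of AMC is followed at 360/450 nm, and progress is taken as the 60 s fluorescence difference.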
Cruzain noTriton = inhibitors of Trypanosoma cruzi cruzain without detergent; P25779; purified cruzain, Z-FR-AMC fluorescence, no detergent; Potency, µM, inactives show max response, negative = inhibition, usual class: inhibitors; hit rate 2.3% among 200,000;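 also: plate controls were enzyme without inhibitor for no effect and buffer without enzyme for full effect; nearly all actives have a fitted effect of over 40% in size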
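Purified cruzain at 1.5 nM, pre-incubated 15 min with compound at room temperature in 100 mM sodium acetate pH 5.5, 5 mM DTT, 0.00005% Triton X-100. Reaction started with 2 uM Z-FR-AMC; AMC fluorescence increase over 60 s gives rate.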
* marks the source's active call; other numbers are inactive results; ? = inconclusive; ! = not confirmed by another sample. Calls follow the shape of the dose curve; as a rule, active = well fitted curve in the direction sought with a large enough effect; inconclusive = small, poorly fitted or top-dose-only effect, or another doubt; inactive = no such curve, though single readings can be large; an effect the other way counts as inactive or inconclusive. Potency is read from the fitted curve at half-maximal effect.

SMILES	Cruzain inh Det	Cruzain noTriton
O=C(Cn1c(=O)n(Cc2ccc(C(=O)NCc3ccc4c(c3)OCO4)cc2)c(=O)c2ccccc21)Nc1ccccc1F	-2%	13µM*
CC(C)(O)[C@H](O)COc1c2occc2cc2ccc(=O)oc12	0%	0%
O=C(COC(=O)c1cccc(S(=O)(=O)N2CCc3ccccc32)c1)Nc1ncc(Cl)cc1Cl	-4%	?
CN1C(=O)C2(SCC(=O)N2c2ccc(F)cc2)c2ccccc21 (stereo unspecified)	-3%	6%
CC(C)CNC(=O)O	0%	-2%
COc1ccc(CNCc2ccc3c(c2)n(C)c(=O)n3C)cc1	0%	11%
Cn1cc(/C=C2/SC(=O)N(CC(=O)Nc3ccc4c(c3)OCO4)C2=O)c2ccccc21	-1%	25µM*
CC(C)Oc1ccc(CNC(=O)C(C)n2ccc3cc(S(=O)(=O)N4CCCCCC4)ccc32)cc1 (stereo unspecified)	-5%	-12%
COc1cc(OC)c(OC)cc1/C=N/NC(=O)C[n+]1ccccc1	-5%	-13%
Cc1ccc(CCNC(=O)c2nn(C)c3c2CSc2ccccc2-3)cc1	-4%	-9%
COc1ccc(Cl)cc1NC(=O)CSc1nc(-c2ccccc2)c2ccccc2n1	2%	-10%
Nc1c(-c2cccs2)cnn1-c1nc(-c2ccc(Cl)cc2Cl)cs1	0%	25µM*
CC1CCN(c2[nH]c(=S)c(C#N)c3c2CCCC3)CC1	3%	-21%
CCc1ccccc1NC(=O)CSc1nnc([C@@H](N)Cc2ccccc2)o1	10µM*	10µM*
Cc1ccc(Cn2ccc(NC(=O)c3cc(-c4ccc(F)cc4)on3)n2)cc1	8%	20µM*
COc1ccccc1CNC(=O)c1ccc2[nH]c(C)c(C)c2c1	-5%	-13%
O=C(Nc1ncc(Cc2ccc(C(F)(F)F)cc2)s1)c1ccc(-c2cccc([N+](=O)[O-])c2)o1	-3%	13µM*
Cc1cccc(-n2c(N)cc(=O)nc2SCC(=O)Nc2nnc(C)s2)c1	?	25µM*
c1ccc(CNc2oc(-c3ccccc3)nc2-c2cccc3ccccc23)cc1	-2%	16µM*
CCOCCOC(=O)c1[nH]c2c(c1C)C(=O)CC(c1ccc(N(C)C)cc1)C2 (stereo unspecified)	-2%	10%
COc1cccc(CN2C(=O)C3(SCC(=O)N3c3ccc(C(C)C)cc3)c3ccccc32)c1 (stereo unspecified)	-6%	?
O=C(Nc1nnc(COc2ccc(Cl)cc2)s1)c1ccc([N+](=O)[O-])cc1	4%	-9%
Cc1ccc(C)c(CN2C(=O)c3ccccc3S(=O)(=O)c3ccc(C(=O)Nc4ccccc4C(F)(F)F)cc32)c1	-5%	?
COc1ccc(Br)cc1-c1noc(-c2ccccc2F)n1	-4%	-11%
COc1ccc(-c2nc(C)c(CCNC(=O)C(=O)Nc3ccccc3F)s2)cc1	-1%	-12%
SMILES	Cruzain inh Det	Cruzain noTriton
COc1ccc(/C=C(\C#N)c2nc3ccc(C)cc3[nH]2)cc1Oc1ccc(C(F)(F)F)cc1[N+](=O)[O-]	-2%	5µM*
COc1ccc(N=C2C(=Nc3ccc(OC)cc3)N(c3ccc(N(C)C)cc3)C(=S)N2c2ccc(OC)cc2)cc1	-5%	7.9µM*
CCN(CC)c1ccc(C(=O)N2CCc3c([nH]c4ccccc34)C2c2ccc(F)cc2)cc1 (stereo unspecified)	1%	16µM*
CCC(Sc1nc2cc(OC)c(OC)cc2c(=O)n1Cc1ccc(Cl)cc1)C(=O)NCCOC (stereo unspecified)	4%	-5%
Cc1noc(Cn2c(=O)c3cc4c(cc3n(CC(=O)Nc3ccc(C(C)C)cc3)c2=O)OCO4)n1	-9%	5%
CC1Cc2ccccc2N1c1ncnc2c1nnn2Cc1ccccc1 (stereo unspecified)	-24%	?
O=C1c2ccccc2C(=O)C12OC(c1ccccc1)C1(C(=O)c3ccccc3C1=O)C2c1cccc([N+](=O)[O-])c1 (stereo unspecified)	0%	7.9µM*
Cn1cc(S(=O)(=O)CC(=O)Nc2ccc3c(c2)OCCO3)c2ccccc21	8%	1%
N=P(N1CCOCC1)(N1CCOCC1)C12CC3CC(CC(C3)C1)C2	28µM*	25µM*
O=C(O)CNC(=O)[C@@H](CS)Cc1ccccc1	-2%	-6%
CCCC/C=C/C(NC(=O)c1ccco1)c1ccccc1 (stereo unspecified)	-3%	-4%
Cc1cc(C)c(S(=O)(=O)N2CCN(c3ccc([N+](=O)[O-])c(NCC4CCCO4)c3)CC2)c(C)c1 (stereo unspecified)	-8%	?
CCN(CC)S(=O)(=O)c1ccc2c(c1)c(=O)c(C(=O)NCc1ccccc1Cl)cn2C	0%	-8%
O=C(Nc1cccc2ccccc12)NC1CCCc2ccccc21 (stereo unspecified)	8%	13µM*
Cc1ccc(CNc2ncnc3onc(-c4ccc(F)cc4)c23)cc1	5%	2%
Cn1cc(S(=O)(=O)N2CCOCC2)cc1C(=O)Nc1ccc(Cl)c(C(F)(F)F)c1	-4%	3%
